Experimental findings from PubChem BioAssay AID2313 (Broad Institute, 2010) are described below.

Structures are written as SMILES. Out of some 22,000 compounds screened, about 460 (2.1%) were called active. Not shown: some 2% with an inconclusive outcome. This excerpt belongs to a sample that is enriched for actives. A number with no mark means an inactive call.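 Rule for the calls: active = mean inhibition across valid replicates above about 65% (limit read from the data); inconclusive = mean under the limit, yet half or more replicates past it; inactive = the rest.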

As a reminder, the inhibition is the drop in the measured response relative to a control, in per cent.

This experiment in a line: Shh-driven Gli reporter inhibition – luminescence, Shh-LIGHT2 cells, Gli-luciferase, primary screen (AID 2313).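 Note: pathway switched on by Shh-conditioned medium diluted 1 in 25 in low serum.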 The settings on record: 30 h, stronger effect = higher value.
`Cc1noc(C)c1S(=O)(=O)N(C)C[C@@H]1Oc2c(NS(=O)(=O)c3cn(C)cn3)cccc2C(=O)N([C@H](C)CO)C[C@@H]1C`: the inhibition is -16%.

As to `Cc1ccc(S(=O)(=O)Nc2cccc3c2O[C@@H](CN(C)S(=O)(=O)c2c(C)noc2C)[C@@H](C)CN([C@H](C)CO)C3=O)cc1`, the inhibition was -7.42%.

Turning to `Cc1ccc(S(=O)(=O)Nc2ccc3c(c2)C(=O)N([C@H](C)CO)C[C@H](C)[C@@H](CN(C)S(=O)(=O)c2cccs2)O3)cc1`, the inhibition was -5.89%.

On to `C[C@@H]1CCCCO[C@H](CN(C)C(=O)Nc2cccc3ccccc23)[C@@H](C)CN([C@H](C)CO)C(=O)c2cc(NC(=O)Nc3ccc4c(c3)OCO4)ccc2O1`, for which the inhibition is -3.94%.

As to `C[C@@H]1CN([C@H](C)CO)C(=O)c2cc(NC(=O)CCN3CCOCC3)ccc2O[C@H]1CN(C)Cc1ccc(Oc2ccccc2)cc1`, the inhibition was -15%.

Regarding `COc1ccc(NC(=O)Nc2ccc3c(c2)CC(=O)N([C@@H](C)CO)C[C@@H](C)[C@@H](CN(C)Cc2ccc(C(F)(F)F)cc2)O3)cc1`, the inhibition was 13.9%.

Turning to `CNC[C@@H]1Oc2c(NC(=O)Nc3ccc(F)cc3)cccc2C(=O)N([C@@H](C)CO)C[C@@H]1C`, the inhibition is 15.5%.

For `C[C@H]1CN([C@@H](C)CO)C(=O)c2cccc(NS(=O)(=O)c3ccc(F)cc3)c2O[C@@H]1CN(C)CC1CC1`, the inhibition was -16.6%.

Turning to `Cc1ccc(S(=O)(=O)Nc2cccc3c2O[C@@H](CN(C)S(=O)(=O)c2ccc(C)cc2)[C@H](C)CN([C@@H](C)CO)C3=O)cc1`, the inhibition is -18.7%.

In the case of `Cc1ccc(S(=O)(=O)N(C)C[C@@H]2Oc3ccc(NS(=O)(=O)c4cn(C)cn4)cc3C(=O)N([C@@H](C)CO)C[C@H]2C)cc1`, the inhibition is -8.67%.

`Cc1cc(=O)[nH]c(SCc2cn3c(C)cc(C)nc3n2)n1`: the inhibition was -20.5%.

Consider `CC[N+]1=C(C)C(C)(C)c2cc(-c3ccccc3)ccc21`, for which the inhibition was 32.5%.

For the compound `O=C1c2ccccc2C(=O)N1CC1OCc2ccccc2CO1`, the inhibition is -41.8%.

Take `C[C@H]1CN([C@@H](C)CO)C(=O)Cc2cc(NS(=O)(=O)c3ccc(F)cc3)ccc2O[C@H]1CN(C)Cc1ccc(C(F)(F)F)cc1`: the inhibition was 30.1%.

With `CC(C)(C)c1ccc(-c2[nH]nc(NC(=O)c3ccccc3Cl)c2Br)cc1`, the inhibition is 25.9%.

Turning to `Cc1cc(C(=O)Nc2cccc3c2O[C@@H](CN(C)Cc2ccncc2)[C@@H](C)CN([C@@H](C)CO)C3=O)n(C)n1`, the inhibition is -8.53%.

Take `Cc1ccoc1CC[N+](C)(C)C`: the inhibition was -11.8%.

For the compound `CCOc1cc(/C=C2\SCOC2=O)ccc1O`, the inhibition was -11.1%.

`COc1ccc(NC(=O)N(C)C[C@@H]2Oc3c(NC(=O)c4ccc(-c5nccs5)cc4)cccc3C(=O)N([C@H](C)CO)C[C@@H]2C)cc1`: the inhibition was 20.7%.

In the case of `Cc1cc(=O)oc2cc(OCc3cccc(F)c3)ccc12`, the inhibition is -75.4%.

For `C[C@@H]1CN([C@H](C)CO)C(=O)Cc2cc(NC(=O)CCCN(C)C)ccc2O[C@H]1CN(C)CC1CCCCC1`, the inhibition is 18.8%.

Take `O=C(NCCN1CCCCC1)Nc1cccc(Cl)c1`: the inhibition is 20.6%.

In the case of `COc1ccc(S(=O)(=O)Nc2cccc3c2O[C@@H](CN(C)S(=O)(=O)c2c(C)noc2C)[C@@H](C)CN([C@H](C)CO)C3=O)cc1`, the inhibition was 24.8%.

On to `COc1ccc(NC(=O)Nc2ccc3c(c2)CC(=O)N([C@H](C)CO)C[C@H](C)[C@H](CN(C)S(=O)(=O)c2ccc(OC)cc2)O3)cc1`, for which the inhibition is 15.7%.

As to `C[C@@H]1CCCCO[C@H](CN(C)S(=O)(=O)c2ccc(Cl)cc2)[C@@H](C)CN([C@H](C)CO)C(=O)c2cc(NC(=O)Nc3ccc4c(c3)OCO4)ccc2O1`, the inhibition was -3.15%.

For `Cc1cccc(NC(=O)c2ccc(C)c(S(=O)(=O)N3CCCC3)c2)c1`, the inhibition was -48.9%.

For `COc1ccc(S(=O)(=O)N(C)C[C@H]2Oc3ccc(NC(=O)Nc4c(C)noc4C)cc3C(=O)N([C@@H](C)CO)C[C@@H]2C)cc1`, the inhibition was 14.6%.

As for `CC(C)NC(=O)N(C)C[C@@H]1Oc2ccc(NC(=O)C3CCCCC3)cc2CC(=O)N([C@H](C)CO)C[C@@H]1C`, the inhibition is -27.5%.

Regarding `COc1ccc(NC(=O)Nc2cccc3c2O[C@H](CN(C)C(=O)Nc2cccc4ccccc24)[C@H](C)CN([C@H](C)CO)C3=O)cc1`, the inhibition is -19.9%.

Regarding `O=C(c1ccccc1)c1cnn(-c2ccc(Cl)cc2)n1`, the inhibition was 79.3% (active).

On to `C[C@@H]1CN([C@H](C)CO)C(=O)Cc2cc(NS(=O)(=O)c3ccc(Cl)cc3)ccc2O[C@@H]1CN(C)C`, for which the inhibition is -10.8%.

For the compound `O=c1n(Cc2ccccc2)c2ccccc2n1Cc1ccccc1`, the inhibition was 96.1% (active).

For the compound `C[C@H](CO)N1C[C@H](C)[C@@H](CN(C)Cc2ccccc2)Oc2ccc(NC(=O)CCCN(C)C)cc2C1=O`, the inhibition is -0.759%.

As to `C[C@H](CO)N1C[C@H](C)[C@H](CN(C)C(=O)NC2CCCCC2)Oc2c(NC(=O)C3CC3)cccc2C1=O`, the inhibition was -11.9%.

Take `CNC[C@H]1Oc2ccc(NS(=O)(=O)c3ccc(F)cc3)cc2CC(=O)N([C@H](C)CO)C[C@H]1C`: the inhibition was -2.19%.

`CC(C)NC(=O)N(C)C[C@@H]1Oc2ccc(NS(=O)(=O)c3cn(C)cn3)cc2C(=O)N([C@@H](C)CO)C[C@@H]1C`: the inhibition is 8%.

With `C[C@H]1CN([C@@H](C)CO)C(=O)Cc2cc(NC(=O)Nc3ccccc3)ccc2O[C@H]1CN(C)S(=O)(=O)c1cn(C)cn1`, the inhibition is -32.8%.

Consider `Oc1ccc(CN2CCCC2)c2cccnc12`, for which the inhibition is 85% (active).

As to `C[C@@H]1CN([C@H](C)CO)C(=O)c2cccc(NC(=O)NC3CCCCC3)c2O[C@@H]1CN(C)CC1CCCCC1`, the inhibition was 23.2%.

As to `COc1c2c(cc3occ(-c4ccc5c(c4)OCO5)c(=O)c13)OC(C)(C)C=C2`, the inhibition is 79.6% (active).

In the case of `C[C@H]1CN([C@@H](C)CO)C(=O)c2cccc(NS(=O)(=O)c3ccc(F)cc3)c2O[C@@H]1CN(C)Cc1ccncc1`, the inhibition was 3.57%.

For `C[C@@H]1CCCCO[C@H](CN(C)C(=O)NC2CCCCC2)[C@@H](C)CN([C@H](C)CO)C(=O)c2cc(NS(C)(=O)=O)ccc2O1`, the inhibition was -30.2%.

With `COc1ccc(S(=O)(=O)N(C)C[C@@H]2OCCCC[C@@H](C)Oc3ccc(NS(C)(=O)=O)cc3C(=O)N([C@H](C)CO)C[C@@H]2C)cc1`, the inhibition was 54.6%.

For `C[C@@H]1CN([C@H](C)CO)C(=O)c2cccc(NS(=O)(=O)c3ccc(Cl)cc3)c2O[C@H]1CN(C)C(=O)NC1CCCCC1`, the inhibition was -17%.

On to `CCOC(=O)c1cc2ccccc2nc1C`, for which the inhibition is -33.8%.

Turning to `Cc1noc(C)c1NC(=O)Nc1ccc2c(c1)C(=O)N([C@H](C)CO)C[C@H](C)[C@H](CN(C)Cc1ccncc1)OCCCC[C@@H](C)O2`, the inhibition is 0.0543%.

As for `C[C@H]1CN([C@@H](C)CO)C(=O)Cc2cc(NS(=O)(=O)c3cn(C)cn3)ccc2O[C@@H]1CN(C)C(=O)Nc1ccc2c(c1)OCO2`, the inhibition was 2.02%.

As to `CCCN(C)C[C@H]1OCCCC[C@@H](C)Oc2ccc(N(C)C)cc2C(=O)N([C@H](C)CO)C[C@@H]1C`, the inhibition is -12.9%.

As for `CCN(c1ccccc1)S(=O)(=O)c1ccc(C)cc1`, the inhibition is -25.3%.

As to `COc1ccc(S(=O)(=O)Nc2cccc3c2O[C@@H](CN(C)S(=O)(=O)c2ccccc2)[C@@H](C)CN([C@@H](C)CO)C3=O)cc1`, the inhibition is -0.37%.

Take `COc1ccc(CN(C)C[C@H]2Oc3c(NC(=O)C4CC4)cccc3C(=O)N([C@@H](C)CO)C[C@H]2C)cc1`: the inhibition was -3.41%.

With `Cc1onc(-c2c(Cl)cccc2Cl)c1C(=O)N=S(C)(C)=O`, the inhibition was -19%.

Turning to `C[C@@H]1CN([C@H](C)CO)C(=O)c2cccc(NC(=O)c3nc4ccccc4s3)c2O[C@H]1CN(C)S(=O)(=O)c1ccc(Cl)cc1`, the inhibition was 11%.

Consider `C[C@@H]1CN([C@@H](C)CO)C(=O)c2cccc(NC(=O)Nc3ccc(F)cc3)c2O[C@H]1CN(C)Cc1ccc(-c2ccccc2)cc1`, for which the inhibition was 2.55%.

With `Cc1ccc(S(=O)(=O)N(C)C[C@H]2Oc3ccc(NC(=O)C4CC4)cc3C(=O)N([C@H](C)CO)C[C@H]2C)cc1`, the inhibition is 2.25%.

With `C[C@H](CO)N1C[C@H](C)[C@@H](CN(C)Cc2ccc(C(F)(F)F)cc2)Oc2c(NC(=O)NC3CCCCC3)cccc2C1=O`, the inhibition is 23.9%.

`CC(C)NC(=O)N(C)C[C@@H]1Oc2c(NC(=O)c3cnccn3)cccc2C(=O)N([C@@H](C)CO)C[C@@H]1C`: the inhibition is 2.03%.

In the case of `Cc1noc(C)c1NC(=O)Nc1ccc2c(c1)C(=O)N([C@H](C)CO)C[C@@H](C)[C@@H](CN(C)C(=O)NC(C)C)O2`, the inhibition is -44%.

With `CS(=O)(=O)c1sc(C(=O)NC(=S)Nc2ccc(OC(F)(F)F)cc2)c2c1C=CCC2`, the inhibition was 42.2%.

Turning to `COc1cc(/C=C2\Oc3cc(O)cc(O)c3C2=O)ccc1O`, the inhibition is 3.42%.

Consider `O=S(=O)(NCCc1ccccc1)c1ccccc1`, for which the inhibition is -19.7%.

As for `CC(C)NC(=O)Nc1ccc2c(c1)CC(=O)N([C@H](C)CO)C[C@H](C)[C@H](CN(C)Cc1ccc3c(c1)OCO3)O2`, the inhibition was -12.2%.

Consider `C[C@@H]1CN([C@H](C)CO)C(=O)c2cc(NC(=O)c3ccncc3)ccc2O[C@H]1CN(C)Cc1ccc(Oc2ccccc2)cc1`, for which the inhibition is 73.2% (active).

Take `Cc1ccc(C(=O)c2coc3ccc(O)c(CN(C)C)c23)cc1`: the inhibition was 38.9%.
